From PubChem BioAssay
An excerpt weighted towards active compounds, which were near 12% of everything screened.
HP1b chromo inh = HTS for Inhibitors of HP1-beta Chromodomain Interactions with Methylated Histone Tails. Chromobox protein homolog 1 (Homo sapiens), P83916. AlphaScreen HP1-beta / biotin-H3K9me3 peptide binding. Potency, µM (top dose mostly 114 µM), without a hit: at the highest dose activity change, negative = inhibition, actives largely listed as inhibitors. 390,000 compounds, 0.56% hits; further: nearly all actives have a fitted effect of over 70% in size
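Compound inhibition of the preformed complex between 50 nM HP1-beta and 50 nM biotinylated H3K9me3 peptide was read by AlphaScreen. Buffer was PBS pH 7.4 with 0.01% Tween-20. Incubations ran 30 min at room temperature, with 10 ug/mL donor/acceptor beads.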
L3MBTL1 inh = qHTS Assay for the Inhibitors of L3MBTL1 | AlphaScreen L3MBTL1–H3K9me1 peptide binding | Potency, µM (titrated, usually from 57.1 µM), for inactives: at the highest dose activity, negative = inhibition, hits mostly inhibitors | AID 485360, 2010 | 230,000 compounds, 0.66% hits; further: on the % scale 0 is the no-effect control and ±100 the full control effect; nearly all actives have a fitted effect of over 60% in size
Target sequence (Q9Y468 whole entry, looked up): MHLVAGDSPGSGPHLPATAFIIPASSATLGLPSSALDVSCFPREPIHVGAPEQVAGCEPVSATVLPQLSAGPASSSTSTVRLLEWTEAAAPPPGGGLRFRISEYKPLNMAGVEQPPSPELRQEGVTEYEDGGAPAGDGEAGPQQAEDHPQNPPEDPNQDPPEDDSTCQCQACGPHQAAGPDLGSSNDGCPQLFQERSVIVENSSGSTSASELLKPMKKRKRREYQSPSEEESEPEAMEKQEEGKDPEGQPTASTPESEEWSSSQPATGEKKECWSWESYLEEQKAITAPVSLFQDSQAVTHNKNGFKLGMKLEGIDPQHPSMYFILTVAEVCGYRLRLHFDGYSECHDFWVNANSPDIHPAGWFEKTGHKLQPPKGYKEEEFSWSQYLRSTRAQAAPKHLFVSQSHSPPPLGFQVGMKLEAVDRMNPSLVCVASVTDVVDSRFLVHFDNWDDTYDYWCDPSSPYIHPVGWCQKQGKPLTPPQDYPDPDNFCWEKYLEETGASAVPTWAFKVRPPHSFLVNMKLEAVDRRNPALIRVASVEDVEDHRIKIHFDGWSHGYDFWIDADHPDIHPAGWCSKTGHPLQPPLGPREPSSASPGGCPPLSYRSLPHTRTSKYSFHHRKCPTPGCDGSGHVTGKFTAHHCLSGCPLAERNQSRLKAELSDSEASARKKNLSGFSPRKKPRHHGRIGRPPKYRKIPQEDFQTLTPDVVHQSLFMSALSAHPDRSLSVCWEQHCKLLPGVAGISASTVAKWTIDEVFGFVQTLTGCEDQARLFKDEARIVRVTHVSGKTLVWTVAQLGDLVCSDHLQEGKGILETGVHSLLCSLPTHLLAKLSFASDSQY
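L3MBTL1 50 nM + b-AHA-H3(1-15)K9me1 75 nM, 30 min RT; compound added, 30 min RT; streptavidin donor/Ni-chelate acceptor beads 10 ug/mL each final, 30 min RT dark; AlphaScreen read.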
G9a inh = qHTS Assay for Inhibitors of Histone Lysine Methyltransferase G9a; G9a H3K9 monomethylation, AlphaScreen, 2 h; 350,000 compounds, 8.8% hits; Histone-lysine N-methyltransferase EHMT2 (Homo sapiens), Q96KQ7; AID 504332, 2011; Potency, µM (doses to about 102 µM), inactives show top-dose activity, negative = inhibition, actives largely listed as inhibitors; further: on the % scale 0 is the no-effect control and ±100 the full control effect; nearly all actives have a fitted effect of over 75% in size
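Using a bead-based AlphaScreen, monomethylated H3K9 product from 2 h room-temperature reactions (G9a 20 nM, peptide 500 nM, SAM 20 uM) was detected with 0.5 ug/mL rabbit anti-H3K9me1 antibody.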
Sfp inh = qHTS Assay for Inhibitors of Bacillus subtilis Sfp phosphopantetheinyl transferase (PPTase); 4'-phosphopantetheinyl transferase ffp (Bacillus subtilis), Q9F4F7; Biochemical Sfp PPTase activity, qHTS; Potency, µM, for inactives: largest response in the series, negative = inhibition, most hits filed as inhibitors; 310,000 compounds, 3.5% hits; AID 1490, 2009;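 further: the enzyme is Sfp with the accession as filed and its product quenches rhodamine fluorescence; 0% = enzyme reaction without inhibitor and -100% = no enzyme wells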
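After 15 min at room temperature with compound, 15 nM Sfp received 5 uM rhodamine-CoA plus 12.5 uM BHQ-2-ybbR (50 mM Hepes pH 7.6, 10 mM MgCl2). Rate came from the fluorescence difference over 30 min, ex 525/em 598 nm.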
BAZ2B inh = qHTS Assay for Inhibitors of BAZ2B. AlphaScreen BAZ2B-H3K14Ac peptide displacement. Potency, µM (titrated, usually from 114 µM), for inactives: at the top dose activity change, negative = inhibition, most hits filed as inhibitors. 360,000 compounds, 4.4% hits. AID 504333, 2011; further: on the % scale 0 is the no-effect control and ±100 the full control effect; nearly all actives have a fitted effect of over 60% in size
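Protein-peptide AlphaScreen: BAZ2B 50 nM, b-H3K14Ac 50 nM, 1x PBS pH 7.4 + 0.01% Tween-20. Preincubation 30 min RT; cpd 30 min RT (top 110 uM); beads 20 min RT, light-protected.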
JMJD2A Tudor = qHTS Assay for Inhibitors of JMJD2A-Tudor Domain. AID 504339, 2011. AlphaScreen JMJD2A-Tudor / H3K4me3 peptide binding. Potency, µM (titrated, usually from 114 µM), for the others: at the highest dose activity change, negative = inhibition, actives largely listed as inhibitors. 390,000 compounds, 4.4% hits; further: on the % scale 0 is the no-effect control and ±100 the full control effect; nearly all actives have a fitted effect of over 50% in size
* marks the source's active call; other numbers are inactive results; [ ] = dose if it differs, or a comment. The call rests on the fitted dose curve; in most records, active means well fitted curve in the direction sought with a large enough effect; inconclusive means small, poorly fitted or top-dose-only effect, or another doubt; inactive means no such curve, though single readings can be large; an effect the other way counts as inactive or inconclusive. Potency means the concentration at half of the fitted maximal effect.

COc1ccccc1CNC(=O)CSC(=S)N1CCCC1 was read as HP1b chromo inh 19%, L3MBTL1 inh -1%, G9a inh 11µM*, BAZ2B inh -2% and JMJD2A Tudor -11%.
For O=C(Cc1ccccc1)Nc1ccc(SC(F)F)cc1 the results were HP1b chromo inh 73%, L3MBTL1 inh 9%, G9a inh 25%[59 µM], Sfp inh -1%, BAZ2B inh 17% and JMJD2A Tudor 17%.
Screening CCC(CC)c1nnc(NC(=O)C2CC(=O)N(C3CCCC3)C2)s1 (configuration not stated) returned HP1b chromo inh -13%, G9a inh 11µM*, Sfp inh 50µM*, BAZ2B inh 3% and JMJD2A Tudor -4%.
For COc1ccc(NC(=O)Cn2nnc(C(=O)NCc3cccs3)c2N)c(OC)c1 the results were HP1b chromo inh -19%, G9a inh 0%[59 µM], Sfp inh -19%, BAZ2B inh -16% and JMJD2A Tudor 22µM*.
`Cn1cnc2c(=O)oc3ccc(S(=O)(=O)N4CCN(c5ccccc5F)CC4)cc3c21` gave HP1b chromo inh 11%, G9a inh -16%[59 µM], BAZ2B inh -33% and JMJD2A Tudor -8%.
Screening COc1ccc(CCNC(=O)c2cc3sccc3n2Cc2ccc(Cl)cc2)cc1OC returned HP1b chromo inh 19%, G9a inh -8%[59 µM], BAZ2B inh -25% and JMJD2A Tudor inconclusive.
CC(=O)N1Cc2ccccc2CC1C(=O)N1CCN(c2ccccc2)CC1 (configuration not stated) was read as HP1b chromo inh 12%, G9a inh -1%, Sfp inh 6%, BAZ2B inh -9% and JMJD2A Tudor -10%.
For CC(=O)N[C@@H](CSC/C=C(\C)CC/C=C(\C)CCC=C(C)C)C(=O)O the results were G9a inh -7%[59 µM] and Sfp inh inconclusive.
For COCCCn1c(=S)[nH]c2ncccc2c1=O the results were HP1b chromo inh 32%, L3MBTL1 inh 1%, G9a inh 45µM*, Sfp inh 11%, BAZ2B inh -30% and JMJD2A Tudor inconclusive.
`N[C@@H](CO)c1cn([C@@H](Cc2cc3ccccc3[nH]2)C(=O)N2CCNCC2)nn1` gave HP1b chromo inh 27%, G9a inh -6%[12.7 µM], Sfp inh 9%, BAZ2B inh 50µM* and JMJD2A Tudor 79µM*.
Cc1nn(C)c2c1c(-c1ccccc1)cc(=O)n2Cc1ccccc1Cl was read as HP1b chromo inh 46%, G9a inh 74%[59 µM], BAZ2B inh 38% and JMJD2A Tudor 29%.
Cc1ccc(C(=O)N2CCn3c4c(c5cc(C)ccc53)CCCC42)cc1 (configuration not stated) was read as HP1b chromo inh -22%, G9a inh 11µM*, BAZ2B inh 14µM* and JMJD2A Tudor inconclusive.
Screening O=c1c2sccc2[nH]c(=S)n1-c1ccccc1 returned HP1b chromo inh 25%, L3MBTL1 inh -2%, G9a inh inconclusive, Sfp inh 79µM*, BAZ2B inh -17% and JMJD2A Tudor 5.6µM*.
CC1=NN(c2ccc(Br)cc2)C(=O)/C1=C/c1cccs1 was read as HP1b chromo inh -53%, L3MBTL1 inh inconclusive, G9a inh 7.1µM*, Sfp inh -4%, BAZ2B inh 4.5µM* and JMJD2A Tudor inconclusive.
Cc1ccc(CN2C(=O)C(O)(c3c(C)[nH]c4ccccc34)c3ccccc32)cc1 (configuration not stated) was read as HP1b chromo inh inconclusive, G9a inh inconclusive, BAZ2B inh 45µM* and JMJD2A Tudor inconclusive.
COc1cc2c(cc1OC)C(COc1ccc3c(C)cc(=O)oc3c1)N(C(=O)Cc1ccc(F)cc1)CC2 (configuration not stated) was read as HP1b chromo inh 15%, G9a inh 4%[59 µM], BAZ2B inh 4% and JMJD2A Tudor -10%.
CCOc1ccc(-c2nc(CS(=O)(=O)CC(=O)NCc3ccc(F)cc3)c(C)o2)cc1 was read as HP1b chromo inh 18%, L3MBTL1 inh 3%, G9a inh inconclusive, Sfp inh 3%, BAZ2B inh -6% and JMJD2A Tudor -15%.
C[C@@H](O)CCC[C@H](O)/C=C/[C@@H]1[C@@H](C/C=C\CCCC(=O)O)[C@@H](O)C[C@H]1O was read as Sfp inh -7%.
Cc1ccc(CN2CCN(/N=C/c3cc(Br)cc(Br)c3O)CC2)c(C)c1 was read as HP1b chromo inh 51%, L3MBTL1 inh -8%, G9a inh 40µM*, Sfp inh 0%, BAZ2B inh 1% and JMJD2A Tudor -11%[57.1 µM].
Screening COc1ccc(C(=O)Nc2nccs2)cc1 returned HP1b chromo inh 38%, L3MBTL1 inh -4%[2.29 µM], G9a inh -9%[0.501 µM], Sfp inh 15%, BAZ2B inh 6% and JMJD2A Tudor -33%.
Screening COc1ccc(Cl)cc1NC(=O)c1ccc2c(SCC(=O)O)c3c(nc2c1)CCCC3 returned HP1b chromo inh inconclusive, G9a inh 50µM*, Sfp inh -1%, BAZ2B inh -2% and JMJD2A Tudor -34%.
`CCc1ccccc1NC(=O)N1CCN(c2cc(-c3noc(C)n3)ccc2C)CC1` gave HP1b chromo inh 40%[57 µM], G9a inh -10%[59 µM], BAZ2B inh 2% and JMJD2A Tudor -1%.
Screening O=CN1CCc2scc[n+]2-c2ccccc21 returned HP1b chromo inh 27%, L3MBTL1 inh 8%, G9a inh inconclusive, Sfp inh 32µM*, BAZ2B inh -6% and JMJD2A Tudor -25%.
Screening CCCSc1ncc(Cl)c(C(=O)N2CCN(c3cccc(Cl)c3)CC2)n1 returned HP1b chromo inh 26%, G9a inh 12%[59 µM], BAZ2B inh -7% and JMJD2A Tudor -3%.
`COc1cccc(N2CCN(c3ncnc4c3c(-c3ccccc3)cn4-c3ccc(C)cc3)CC2)c1` gave HP1b chromo inh 17%, G9a inh 4%[59 µM], BAZ2B inh -4% and JMJD2A Tudor -15%.
